# Records with an inconclusive call do not appear. More than one record can exist for a structure, and the calls need not agree. The source made the active and inactive calls. How the source made its calls, unless noted: active means hit-call score of the fitted dose curve at least 0.9, where 1 is the maximum; inconclusive means response in the unintended direction; inactive means score below 0.9.
# Tests used:
# [1] = CCTE_Shafer_MEA_acute_AB: CCTE's Alamar Blue Assay for Cytotoxicity in the Neural Acute Assay, Shafer Lab (AID 2284069);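 further: active compounds lower the viability signal compared with DMSO wells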
# How it was run: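 Primary rat cortical neurons on MEA plates, exposed acutely after baseline recording on day 13 or 15 post-plating. Viability by CellTiter Blue resazurin reduction (1:6 reagent dilution), fluorescence 544/590 nm; loss of signal versus DMSO.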
# [2] = system: DIO3 (gene 1735); assay: CCTE_GLTED_hDIO3: CCTE's human Deiodinase 3 (DIO3) Inhibition Assay, Great Lakes Toxicology and Ecology Division (GLTED) Lab (AID 2284055);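 further: potency is for inhibition seen as loss of released iodide signal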
# How it was run: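 Inhibition is read as reduced iodide release, measured spectrophotometrically by the Sandell-Kolthoff cerium/arsenic reaction. Adenovirus-expressed human DIO3 enzyme is exposed to chemical for 3 h, n=3 plates. Iodinated chemicals, nitrite, iron or thiocyanate may interfere.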
# [3] = CCTE_Shafer_MEA_dev_per_network_spike_spike_number_mean: CCTE's Neural Network Formation Assay for Mean Number of Spikes in a Network Spike, Shafer Lab (AID 2284053; active means hit-call score of the fitted dose curve at least 0.9, where 1 is the maximum; inactive means score below 0.9;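 on AC50: fitted as decrease in spikes per network spike relative to DMSO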)
# How it was run: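 Primary rat cortical neurons on 48-well, 16-electrode MEA plates were exposed from plating to DIV 12, with dosing renewed on DIV 5 and 9. Spikes per network spike (0.05 s peak window) were recorded on DIV 5, 7, 9 and 12 and collapsed as trapezoidal AUC versus DMSO.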
# [4] = CCTE_Shafer_MEA_dev_mutual_information_norm: CCTE's Neural Network Formation Assay for Mutual Information Normalization, Shafer Lab (AID 2284091; active means hit-call score of the fitted dose curve at least 0.9, where 1 is the maximum; inactive means score below 0.9;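 on AC50: mutual information between electrodes summarised as area under curve across four recording days; potency is for a decrease in mutual information relative to DMSO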)
# How it was run: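 Neurons from rat cortex were seeded at 1.5 x 10^5 cells/well onto PEI-coated MEAs in a laminin drop, then exposed to compound from day 0 for twelve days. Network recordings on four days gave mutual information, summarised by AUC relative to DMSO.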
# [5] = CCTE_Shafer_MEA_dev_correlation_coefficient_mean: CCTE's Neural Network Formation Assay for Mean Correlation Coefficient, Shafer Lab (AID 2284093; active means hit-call score of the fitted dose curve at least 0.9, where 1 is the maximum; inactive means score below 0.9;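 on AC50: well mean pairwise spike train correlation integrated as AUC over recording days 5 to 12; potency fitted for loss of correlation relative to DMSO vehicle wells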)
# How it was run: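 Spontaneous activity recorded on days 5, 7, 9 and 12 post-plating; pairwise spike correlations are averaged across active electrodes and collapsed to an area-under-curve. Rat cortical cultures are dosed from plating through 12 days, with compound renewed at media changes.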
# [6] = IUF_NPC1b_proliferation_BrdU_72hr: Leibniz Research Institute for Environmental Medicine (IUF) 72-hour Neural Progenitor Cell Bromodeoxyuridine (BrdU) Proliferation Assay (NPC1b) (AID 2284207; active means hit-call score of the fitted dose curve at least 0.9, where 1 is the maximum; inactive means score below 0.9)
# How it was run: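 Luminescent BrdU ELISA measured DNA synthesis during the last 16 h of a 72 h exposure of primary human neural progenitor spheres grown with EGF and FGF. Signal was fitted relative to DMSO controls.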
# [7] = CCTE_Shafer_MEA_dev_LDH: CCTE's Lactate Dehydrogenase Assay for Cytotoxicity in the Neural Network Formation Assay, Shafer Lab (AID 2284068);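 further: exposure for twelve days from plating with re-dosing on DIV 5 and 9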
# Experimental: CCTE_Shafer_MEA_dev assay is conducted using Axion Biosystems 48 well microelectrode array (MEA) plates and Maestro recording system. Each well of the MEA plate contains a grid of 16 microelectrodes embedded in the culture surface. Electrically active cells, such as neurons, can be cultured over the electrodes, and electrical activity in these cells can be recorded extracellularly. The spontaneous firing of neurons is captured from each electrode on a microsecond timescale providing both temporally and spatially precise data. […] The CCTE_Shafer_MEA_dev assay uses primary cultures of rat cortical neurons. Recordings are made on days post-plating 5, 7, 9 and 12. As these cultures mature over time, neural networks develop functional activity and form cohesive networks in which electrical activity can be highly coordinated. CCTE_Shafer_MEA_dev_LDH is 1 of 19 assay components of the CCTE_Shafer_MEA_dev assay. It measures the lactate dehydrogenase enzyme activity using spectrophotometry.Data from the assay component CCTE_Shafer_MEA_dev_LDH was analyzed into 1 assay endpoint. This assay endpoint, CCTE_Shafer_MEA_dev_LDH, was analyzed in the positive analysis fitting direction relative to DMSO as the negative control and baseline of activity. Using a type of viability reporter, loss-of-signal activity can be used to understand cell viability.
# On the day prior to culture, each well was coated thoroughly with 150 uL of 0.05% polyethyleneimine (PEI, Sigma Cat P3143) in 50 mM HEPES (Sigma Cat H7523) at a pH of 8. The plate was incubated at 37C for one hour. PEI was rinsed out with 500 uL of sterile water three times. Plates were stored at 4C until the day of culture. This culture was plated at a seeding density of 1.5 x 10^5 cells/well on a 48-well MEA plate, prepared as described above. Cells were administered via a 25 uL media/laminin ([…]; Sigma Cat L2020-1MG) drop directly onto the microelectrode array, as adding the cells with the laminin results in better attachment than pre-coating with laminin. After 2 hours, an additional 475 uL of cortical media was added and the cells returned to the incubator. Exposure starts at day 0 of plating and is continued over twelve days of network development until the experiment is terminated. Cells are fed with fresh medium on DIV 5 and 9, following the recordings on those days. The entire volume of media in the well is exchanged and any vehicle or compound treatment is renewed. Complete details are found in OP-NHEERL/ISTD/SBB/TJS/2015-03-r0 (available on request, email shafer.tim@epa.gov). Measurement of the electrical activity is non-invasive, and recordings can be made from the same plate over multiple different days of the culture. In cortical neurons, this allows for the measurement of extracellular action potentials over the period during which networks form in the MEA plate.
# [8] = CCTE_Shafer_MEA_dev_AB: CCTE's Alamar Blue Assay for Cytotoxicity in the Neural Network Formation Assay, Shafer Lab (AID 2284083);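 further: twelve days of exposure from plating with re-dosing on DIV 5 and 9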
# How it was run: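 Primary rat cortical neurons on PEI-coated 48-well MEA plates, 1.5 x 10^5 cells/well in laminin drop; compound exposure from day 0 of plating for twelve days, renewed at medium changes on DIV 5 and 9. Viability read as resazurin reduction by fluorescence, relative to DMSO.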
# [9] = UKN5_HCS_SBAD2_cell_viability: Viability Assessment in the University of Konstanz (UKN) Leist Lab Neurite Outgrowth Assay in human iPSC-derived immature Dorsal Root Ganglia Neurons (UKN5) (AID 2284056; active means hit-call score of the fitted dose curve at least 0.9, where 1 is the maximum; inactive means score below 0.9)
# How it was run: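 iPSC-derived immature peripheral neurons (SBAD2) seeded on Matrigel with CHIR99021, SU5402 and DAPT, dosed 1 h later for 24 h. Viability from Hoechst H-33342 and calcein-AM live staining, high-content imaging; bidirectional fit versus DMSO.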
# [10] = UKN5_HCS_SBAD2_neurite_outgrowth: University of Konstanz (UKN) Leist Lab Neurite Outgrowth Assay in human iPSC-derived immature Dorsal Root Ganglia Neurons (UKN5) (AID 2284070; active means hit-call score of the fitted dose curve at least 0.9, where 1 is the maximum; inactive means score below 0.9); conditions: actives raise or lower the signal
# Experimental: UKN5_HCS_SBAD2 is a cell-based, multiplexed-readout assay screening for neurite outgrowth and cell viability that uses SBAD2 (peripheral neurons differentiated from iPSC), a human peripheral nervous system cell line, with measurements taken at […] after chemical dosing in a microplate: 96-well plate. UKN5, also referred to as PeriTox, is an assay that uses human iPSC line SBAD2 as a model of peripheral neurons. Following 24 hr chemical exposures in multi-well plates, neurite area is evaluated as a marker of neurite outgrowth using high-content imaging of cells stained with calcein-AM. Cell viability is assessed using stain Hoechst H-33342.UKN5_HCS_SBAD2_neurite_outgrowth is an assay component measured from the UKN5_HCS_SBAD2 assay. It is designed to make measurements of neurite outgrowth, a form of morphology reporter, as detected with Fluorescence intensity signals by HCS Fluorescent Imaging.The assay endpoint UKN5_HCS_SBAD2_neurite_outgrowth was analyzed with bidirectional fitting relative to DMSO as the negative control and baseline of activity. Using a type of morphology reporter, gain or loss-of-signal activity can be used to understand developmental effects. To generalize the intended target to other relatable targets, this assay endpoint is annotated to the neurodevelopment intended target family, where the subfamily is neurite outgrowth. […]
compound,measurement,setting,value
CNCc1cc(F)ccc1Oc1ccc(Cl)c(Cl)c1,outcome,[1],inactive
CN[C@H]1CC[C@@H](c2ccc(Cl)c(Cl)c2)c2ccc(S(N)(=O)=O)cc21,AC50,[2],45.9 µM (active)
same,outcome,[1],inactive
Cc1ccc(C(C)C)c(O)c1,outcome,[1],inactive
C[Si]1(C)O[Si](C)(C)O[Si](C)(C)O[Si](C)(C)O1,outcome,[3],inactive
same,outcome,[4],inactive
same,outcome,[5],inactive
same,outcome,[6],inactive
O=c1[nH]cc(F)c(=O)[nH]1,AC50,[3],0.913 µM (active)
same,AC50,[7],2.48 µM (active)
same,AC50,[8],3.24 µM (active)
same,AC50,[4],0.756 µM (active)
same,AC50,[5],0.696 µM (active)
CC(C)(C)c1cc(O)c(C(C)(C)C)cc1O,outcome,[1],inactive
CCCCC(CC)COC(=O)CC(C(=O)OCC(CC)CCCC)S(=O)(=O)O (stereo not given),AC50,[2],92.2 µM (active)
Clc1cc(Cl)c(Cl)cc1Cl,outcome,[1],inactive
CCCCCCCCCCCCCO,AC50,[2],51.8 µM (active)
CCOC(=O)C(C)(C)Oc1ccc(Cl)cc1,outcome,[1],inactive
Cc1ccc2ncccc2c1,outcome,[1],inactive
CC=Cc1ccc(O)c(OC)c1,AC50,[2],14.9 µM (active)
C=CCOC(=O)c1ccccc1C(=O)OCC=C,outcome,[1],inactive
Nc1nc(N)c2nc(CNc3ccc(C(=O)N[C@@H](CCC(=O)O)C(=O)O)cc3)cnc2n1,outcome,[1],inactive
FC(F)(F)C(F)(F)C(F)(F)C(F)(F)C(F)(F)C(F)(F)CCI,outcome,[3],inactive
same,outcome,[1],inactive
same,outcome,[8],inactive
same,outcome,[4],inactive
same,outcome,[5],inactive
Nc1ccccc1N,outcome,[1],inactive
CC(=O)Oc1ccccc1C(=O)O,outcome,[3],inactive
same,outcome,[9],inactive
same,outcome,[7],inactive
same,outcome,[10],inactive
same,outcome,[8],inactive
same,AC50,[4],15 µM (active)
same,outcome,[4],inactive
same,outcome,[5],inactive
same,AC50,[6],725 nM (active)
CCCc1cc(=O)[nH]c(=S)[nH]1,AC50,[3],25 µM (active)
same,outcome,[3],inactive
same,AC50,[7],23.8 µM (active)
same,outcome,[7],inactive
same,outcome,[1],inactive
same,AC50,[8],24.6 µM (active)
same,outcome,[8],inactive
same,outcome,[4],inactive
same,AC50,[5],23.9 µM (active)
same,outcome,[5],inactive
c1cc(-c2ccncc2)ccn1,outcome,[1],inactive
Cc1ccc(C)c(O)c1C,outcome,[1],inactive
C=CCc1ccc(O)c(OC)c1,outcome,[3],inactive
same,outcome,[7],inactive
same,outcome,[1],inactive
same,outcome,[8],inactive
same,outcome,[4],inactive
same,outcome,[5],inactive
NS(=O)(=O)c1cc2c(cc1Cl)NCNS2(=O)=O,outcome,[1],inactive
CC(C)c1ccc(C(=O)N=C(N)N)cc1S(C)(=O)=O,outcome,[3],inactive
same,outcome,[7],inactive
same,outcome,[8],inactive
same,outcome,[4],inactive
same,outcome,[5],inactive
OC[C@@H](O)[C@@H](O)[C@H](O)[C@H](O)CO,outcome,[3],inactive
same,AC50,[8],0.437 µM (active)
same,outcome,[4],inactive
same,outcome,[5],inactive
same,outcome,[6],inactive
COc1cc(-c2nc(NC(=O)c3cc4cc(C)cc(C)c4n3CC(=O)O)sc2CCC2CCCCC2)c(OC)cc1Cl,AC50,[2],8.64 µM (active)
CCCCCCCCCCCCCCCCCC(=O)O,outcome,[1],inactive
COc1ccc2c(c1)c(CC(=O)O)c(C)n2C(=O)c1ccc(Cl)cc1,outcome,[1],inactive
Cc1cc(=O)[nH]c(=S)[nH]1,outcome,[3],inactive
same,outcome,[8],inactive
same,outcome,[4],inactive
same,outcome,[5],inactive
COc1ccc(S(=O)(=O)N2C(=O)[C@@](c3ccccc3OC)(N3C[C@H](O)C[C@H]3C(=O)N(C)C)c3cc(Cl)ccc32)c(OC)c1,outcome,[1],inactive
CC1=C(/C=C/C(C)=C/C=C/C(C)=C/CO)C(C)(C)CCC1,AC50,[2],28.3 µM (active)
